Experimental data as given in the supplement of paper PMC3334620.
In all, about 33,000 sequences were measured (“E-score (-0.5 to 0.5)”: median about -0.017, highest 2% from about 0.3 on). Many of the other results were omitted from the sample, so the highest values are more common in it than they were.

Biological target: T1, Sut1 (UniProt P53032)
T1 sequence: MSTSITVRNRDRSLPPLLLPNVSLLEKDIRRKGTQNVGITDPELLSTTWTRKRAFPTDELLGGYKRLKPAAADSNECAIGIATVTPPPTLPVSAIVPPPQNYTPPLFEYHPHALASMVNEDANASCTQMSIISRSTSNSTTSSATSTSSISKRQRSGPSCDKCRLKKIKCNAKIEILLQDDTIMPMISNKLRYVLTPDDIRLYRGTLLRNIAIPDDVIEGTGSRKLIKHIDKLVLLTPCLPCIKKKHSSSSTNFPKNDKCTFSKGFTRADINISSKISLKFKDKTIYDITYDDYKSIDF
Test: PBM E-score (8-mer binding enrichment) (E-score (-0.5 to 0.5)); higher = stronger / more preferred TF binding
Conditions: protein concentration: 200 nM; construct: GST-full length
How it was run: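 Bound GST-tagged yeast transcription factors, applied at about 100-200 nM to double-stranded universal all-10-mer Agilent arrays, were detected with fluorescent anti-GST. Scans were normalised with masliner. A modified Wilcoxon-Mann-Whitney statistic, the E-score, was assigned to each ungapped eight-base word pooled with its reverse complement by the Universal PBM Analysis Suite.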

Sequence	PBM E-score
ACATCGGA	0.351
CTTCGGCC	-0.00176
CAAATCGG	0.0756
ATATCGGG	-0.0571
TCGGTGAA	0.0263
GGTGTAGA	-0.149
CATCGGGG	-0.00411
ATAGCCCC	-0.325
TGCCGGAA	0.188
GACAACGA	0.104
CATAACAA	0.179
CTCCAAAG	0.0263
CGCCGGCC	-0.0583
CGTAATTC	0.0414
AAAATTTT	0.236
CTATATAC	0.287
GGGACATA	-0.0931
AGGTCGGA	0.316
CATCGGAG	0.435
CACTTTGC	0.0519
TAATGATA	0.317
GAACAGAC	0.0707
TAAAATTA	0.34
GTATAAAA	0.317
GTAAACGA	-0.0179

Sequence	PBM E-score
GCTCCGAA	0.439
CGTCAAGA	-0.239
AGCCGGAC	0.342
ATTAACAA	0.199
GGCCGGAA	0.0761
AGTTTTTG	0.28
GACTCGGC	-0.033
CCGGAGAG	0.253
ACATTGGC	-0.21
GATAAATC	0.26
CCACTCCG	0.444
CCCGGAAA	0.234
CATCTGCG	-0.0835
CATATTGA	0.0287
TAAAATAA	0.213
CCCCGAAA	0.301
ACACTCGG	0.00116
CGGTCGGA	0.211
AAACCCCC	-0.346
AGATTAAA	0.324
AAACACGT	0.116
TCCTCCGA	0.0213
ACAAGAAA	0.218
CGGTGTCC	0.0917
GCGCGGAC	0.218

Sequence	PBM E-score
TCATATAA	0.121
ACGGACCT	0.339
CATACTCC	0.325
ATTACTGA	0.037
CTTCCGGC	0.0877
TCCCCCGA	-0.141
AATCCGAG	0.0276
AGTTTATA	0.335
AAGAAATG	0.144
CTGATTTC	0.0415
CCATCAGA	-0.213
CATATAAA	0.15
CGTCGGAG	0.422
ATGTAATG	0.23
CTAACCTA	0.0178
CAGGTCAC	-0.398
CGGAGTAG	0.49
AGACTTCA	-0.0862
CTCCGTTC	0.32
AGTCCGTG	0.431
CCCTCCGA	0.0492
GATGGAGA	0.0416
GCTCCGTA	0.291
CGATGTCC	0.164
ATCTCCGC	0.399

Sequence	PBM E-score
CGGAGCCC	0.183
CTGCGAGC	-0.126
ATTATAAG	0.193
GCTCGATA	-0.105
GTGTCCGA	0.149
ATATAACC	0.0866
CGTCCGTA	0.0823
ATTATTTG	0.319
CTCCTAAG	-0.111
CCCCGTAA	0.0974
TCAGGACA	-0.0448
ACTGTGAC	-0.142
AGGCTGTG	-0.0562
CTAACGGC	0.0477
GGCTTTAC	0.113
AGGAGCCG	-0.281
CGGGACTC	0.0911
ACCGGTCT	-0.115
CTAATAAA	0.197
CACCGGAC	0.409
ACCGAGCA	0.205
CCTCCGAC	0.0212
AGTCGGAC	0.337
GCGCTTGA	0.0596
